The record followed here is PubChem BioAssay AID485284 (NMMLSC, 2010).

Potency and affinity values are given separately.

This experiment in a line: loss of vesicle association with mouse CD8+ T cells – mouse 2C CD8+ T cells, flow cytometry, dose response (AID 485284).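 Note: drosophila derived vesicles carrying Ld MHC with QL9 peptide plus B7-1 and ICAM-1; vesicle binding seen as anti-B7-1 PE fluorescence on CD8 gated cells.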 To be noted: 2C mouse CD8+ T cell-exosome binding; at 45 µM (top of the series). Background: In flow cytometry, cells or beads pass a laser one at a time.
`O=C(CN1C(=O)NC2(CCCCCC2)C1=O)N1CCN(c2ccccc2)CC1`: the binding remaining, % of control turned out to be 158%.

On to `O=C(NCc1ccccc1C(F)(F)F)C1CCC(=O)N(CCCc2ccccc2)C1` (stereo not given), for which the binding remaining, % of control came to 90.8%.

For the molecule `CNCc1cn2cc(Cl)ccc2n1`, the binding remaining, % of control worked out at 125%.

`c1ccc(COc2ccc(OCCN3CCCCC3)cc2)cc1`: the binding remaining, % of control is 112%.

Take `COc1ccccc1NC(=O)Cn1cnc2sc(C)c(S(=O)(=O)N3CCCCC3)c2c1=O`: the binding remaining, % of control stood at 115%.

Take `O=C(COc1ccccc1)Nc1cc(S(=O)(=O)N2CCOCC2)ccc1N1CCCC1`: the binding remaining, % of control was 128%.

For `O=C(CC12CC3CC(CC(C3)C1)C2)N/N=C/c1ccc([N+](=O)[O-])o1`, the binding remaining, % of control is 70.5%.

For `CC(Sc1nc2ccccc2[nH]1)C(=O)NC1CCCCC1C` (stereo not given), the binding remaining, % of control is 87.9%.

`CCOC(=O)CSc1nc(COc2ccccc2)nc2ccccc12`: the binding remaining, % of control worked out at 99.6%.

Regarding `O=C(Cc1cccs1)Nc1cc(S(=O)(=O)N2CCCCC2)ccc1Cl`, the binding remaining, % of control was determined as 121%.

As for `Cc1cccc(NC(=O)CN2C(=O)N/C(=C\c3ccc(N4CCOCC4)cc3)C2=O)c1`, the binding remaining, % of control was 142%.

Regarding `CCCCCCCCn1c2c(c(=N)c3c1CCC3)CCCC2`, the binding remaining, % of control was 36.6%.

For `CCOC(=O)c1sc(NC(=O)C2CC(=O)N(c3ccccc3OC)C2)nc1C` (stereo not given), the binding remaining, % of control is 141%.

With `CCN(CC)S(=O)(=O)c1ccc2c3c(cccc13)C(=O)N2`, the binding remaining, % of control is 56.2%.

For `Cc1cccc(Nc2nc(-c3ccccn3)cs2)n1`, the binding remaining, % of control was determined as 69.7%.
